In PubChem BioAssay (NCI) one finds growth data, which are given here for seven compounds.

Some test systems named below: HCT-15 colon; HT29 colon; SNB-75 CNS; SNB-19 CNS; U251 CNS; PC-3 prostate; SK-MEL-5 melanoma; UACC-62 melanoma; LOX IMVI melanoma; SK-MEL-28 melanoma; SK-MEL-2 melanoma; EKVX NSCLC; SN12C renal; UO-31 renal; TK-10 renal; ACHN renal; CAKI-1 renal; A498 renal; CCRF-CEM leukemia; MOLT-4 leukemia.
What all share (experiment): NCI-60 one-dose screen, 48 h (100 = growth as untreated, 0 = no growth, -100 = all killed)
Holding throughout (conditions): 10 µM unless noted

This is part of a sample that, as a whole, favours compounds with a hit. Of some 83,000 tested, about 20% had one in any assay.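 Negative percent growth values reflect cell death: -40 means 40% of the cells present at the start died, and -100 means all died.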 A number with no mark means an inactive call. Active and inactive are the calls of the source. Rule for the calls: active = growth percent below 10; inactive = the rest.

For the compound `O=C(O)CNC1=C(Cl)C(=O)c2ccccc2C1=O`, the growth is 100% in the assay on HCT-15 colon; 103% in the assay on HT29 colon; 86.5% in the assay on SNB-75 CNS; 96.5% with SNB-19 CNS; 91.1% in the assay on U251 CNS; 77.7% with PC-3 prostate. For the same compound, the growth with SK-MEL-5 melanoma is 112%; with UACC-62 melanoma, 93.6%; with LOX IMVI melanoma, 84%; in the assay with SK-MEL-28 melanoma it was 113%; in the assay with SK-MEL-2 melanoma it was 100%; in the assay on EKVX NSCLC, 98.6%. In addition, the growth is 92.7% in the assay with SN12C renal; 58.9% in the assay on UO-31 renal; 110% in the assay with TK-10 renal; 91.2% with ACHN renal; 76.7% in the assay on CAKI-1 renal; 102% in the assay with A498 renal. The growth is 91.4% with CCRF-CEM leukemia and 100% with MOLT-4 leukemia.
On to `CCNC(=O)c1[nH]cc(-c2ccccc2)c1-c1cc(OC)c2c(c1OC)OCO2`, for which the growth in the assay on HCT-15 colon is 103%; in the assay with HT29 colon it was 112%; in the assay on SNB-75 CNS, 91.4%; with SNB-19 CNS, 98.6%; in the assay on U251 CNS, 103%; with PC-3 prostate it was 93.1%. The growth is 89.8% in the assay with SK-MEL-5 melanoma; 92.2% in the assay with UACC-62 melanoma; 95.1% with LOX IMVI melanoma; 99.9% with SK-MEL-2 melanoma; 96.9% in the assay with EKVX NSCLC; 98.7% with SN12C renal. Besides, the growth with UO-31 renal was 76%; in the assay on TK-10 renal, 106%; in the assay with ACHN renal it was 99.1%; in the assay on CAKI-1 renal, 74.7%; in the assay with A498 renal it was 77.1%; in the assay on CCRF-CEM leukemia, 101%. Besides, the growth in the assay with MOLT-4 leukemia is 98.9%.
As for `CC1(C)CC[C@]2(c3nnc(-c4ccncc4)o3)CC[C@H]3C(=CC[C@H]4[C@@]3(C)CC[C@H]3C(C)(C)C(=O)CC[C@]43C)[C@@H]2C1`, the growth in the assay with HCT-15 colon was 61.1%; in the assay with HT29 colon, 50.9%; in the assay on SNB-75 CNS, 68.3%; with SNB-19 CNS, 74%; in the assay with U251 CNS, 62.4%; with PC-3 prostate, 25.1%. The growth was 62.4% in the assay with SK-MEL-5 melanoma; 54.7% in the assay with UACC-62 melanoma; 57.4% in the assay with LOX IMVI melanoma; 87.5% with SK-MEL-28 melanoma; 97% in the assay with SK-MEL-2 melanoma; 80.1% in the assay with EKVX NSCLC. Moreover, the growth in the assay with SN12C renal is 75.2%; in the assay with UO-31 renal it was 51%; in the assay with TK-10 renal it was 97.5%; with ACHN renal, 71.3%; in the assay on CAKI-1 renal, 58.1%; with A498 renal, 31.6%. The growth in the assay with CCRF-CEM leukemia is 52.5%; in the assay on MOLT-4 leukemia, 38.7%.
Take `COc1ccc(N2CCC(=O)NC2=S)cc1`: the growth with HCT-15 colon is 102%; in the assay on HT29 colon, 105%; with SNB-75 CNS, 96.6%; in the assay on SNB-19 CNS it was 105%; with U251 CNS, 103%; in the assay with PC-3 prostate, 107%. Besides, the growth in the assay on SK-MEL-5 melanoma is 99.2%; with UACC-62 melanoma, 99.2%; in the assay with LOX IMVI melanoma, 94.8%; in the assay on SK-MEL-2 melanoma, 102%; with EKVX NSCLC, 102%; in the assay with SN12C renal it was 98.3%. In addition, the growth in the assay with UO-31 renal was 86.5%; in the assay on TK-10 renal, 100%; in the assay with ACHN renal, 104%; in the assay on CAKI-1 renal, 95.4%; with A498 renal it was 108%; in the assay on CCRF-CEM leukemia, 111%. In the assay on MOLT-4 leukemia, the growth is 105%.
Take `CC(=O)n1nc(C(=O)OC(C)C)c2cc(C)c(C)cc21`: the growth with HCT-15 colon is 90.9%; with HT29 colon it was 97.8%; in the assay with SNB-75 CNS, 80.7%; in the assay on SNB-19 CNS, 98.5%; in the assay with U251 CNS, 86.3%; in the assay with PC-3 prostate, 74.2%. Besides, the growth in the assay on SK-MEL-5 melanoma is 92%; in the assay on UACC-62 melanoma it was 97.6%; in the assay with LOX IMVI melanoma, 97%; in the assay with SK-MEL-28 melanoma, 114%; with SK-MEL-2 melanoma it was 106%; in the assay with EKVX NSCLC it was 99%. In addition, the growth in the assay on SN12C renal was 105%; in the assay with UO-31 renal, 94.4%; in the assay with TK-10 renal, 98.6%; in the assay with ACHN renal, 101%; with CAKI-1 renal it was 99.3%; in the assay with A498 renal it was 104%. Further, the results for the growth in the assay on CCRF-CEM leukemia and with MOLT-4 leukemia were 84.7% and 84.8%, respectively.
`COc1ccc(-c2csc(N(C(=O)N3CCN(c4cc5c(cc4F)c(=O)c(C(=O)O)cn5C4CC4)CC3)c3ccccc3)n2)cc1`: the growth in the assay on HCT-15 colon was 9.72% (active); in the assay on HT29 colon, 3.36% (active); in the assay on SNB-75 CNS it was 22.5%; in the assay with SNB-19 CNS, 20.8%; in the assay with U251 CNS it was 19.1%; in the assay on PC-3 prostate, 9.97% (active). Moreover, the growth in the assay with SK-MEL-5 melanoma was -21.6% (active); in the assay with UACC-62 melanoma, 13%; in the assay with LOX IMVI melanoma, 2.06% (active); in the assay on SK-MEL-2 melanoma, 0.424% (active); with EKVX NSCLC it was 15.8%; in the assay with SN12C renal, 6.41% (active). In addition, the growth in the assay with UO-31 renal is 4.2% (active); in the assay on TK-10 renal it was 32.1%; in the assay on ACHN renal, -62.5% (active); with CAKI-1 renal, 6% (active); in the assay on A498 renal, 3.67% (active); with CCRF-CEM leukemia it was 24.9%. In addition, the growth in the assay on MOLT-4 leukemia was 16%.
For `O=C(N/N=C/c1ccc(F)cc1)c1ccc(C(F)(F)F)nc1Nc1cccc(C(F)(F)F)c1`, the growth was 0.43% (active) in the assay with HCT-15 colon; 1.2% (active) with HT29 colon; 0.243% (active) with SNB-75 CNS; 18.4% in the assay on SNB-19 CNS; -41% (active) with U251 CNS; -1.21% (active) in the assay on PC-3 prostate. The growth with SK-MEL-5 melanoma was -30.6% (active); in the assay on UACC-62 melanoma, -6.64% (active); in the assay with LOX IMVI melanoma it was -23.7% (active); with SK-MEL-28 melanoma it was 12.7%; with SK-MEL-2 melanoma, -29.1% (active); with EKVX NSCLC, 4.22% (active). In addition, the growth in the assay on SN12C renal is -12.1% (active); with UO-31 renal, -18.4% (active); in the assay on TK-10 renal, 3.93% (active); in the assay with ACHN renal, -3.72% (active); with CAKI-1 renal it was -7.66% (active); with A498 renal, -1.26% (active). Moreover, the growth is 0.801% (active) in the assay on CCRF-CEM leukemia and -20.3% (active) in the assay with MOLT-4 leukemia.
